Source: PubChem BioAssay AID1159580 (chemical genetic matrix, 2015)
Hit rate of the full screen: of about 5,500 compounds, about 2,000 (36%) were called active. Not shown: some 18% with an inconclusive outcome. Rule as the data show it: active = normalized growth mostly below about 0.91 (no sharp cut-off); inconclusive = no clear call, values can overlap the other calls; inactive = mostly above about 0.92. The list shows a part of the results.

Assay: chemical genetic growth profiling, strain panel (AID 1159580);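 also: tested at 20 µM; growth read once vehicle control cultures reached saturation at 30 °C; 1 = growth at the plate median or of vehicle wells; lower values mean less growth of the strain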
Settings: S. cerevisiae deletion strains, growth OD

Measured: normalized growth

C[C@H]1C(=O)CCC2[C@]3(C)CC[C@@]4(C)C5CC(C)(C)CC[C@]5(C)CC[C@]4(C)C3CC[C@@]21C (some centres not stated)
inactive: locus YJR043C, strain POL32, stronger effect = lower value 0.949 | locus YJR066W, strain TOR1, stronger effect = lower value 0.984 | locus YKL009W, strain mrt4, stronger effect = lower value 1.03 | locus YKL068W, stronger effect = lower value 1.02 | locus YKL085W, strain MDH1 (second series), stronger effect = lower value 1.01 | locus YKL085W, strain MDH1, stronger effect = lower value 1.01 | locus YKL160W, strain elf1, stronger effect = lower value 1.01 | locus YKL190W, strain CNB1, stronger effect = lower value 1.02 | locus YKR026C, strain gcn3, stronger effect = lower value 0.999 | locus YKR091W, strain srl3, stronger effect = lower value 1.01 | locus YLL001W, strain dnm1, stronger effect = lower value 1 | locus YLL026W, stronger effect = lower value 1 | locus YLL041C, strain sdh2, stronger effect = lower value 1.01 | locus YLR027C, strain aat2, stronger effect = lower value 1 | locus YLR039C, strain RIC1, stronger effect = lower value 0.738 | locus YLR058C, strain SHM2, stronger effect = lower value 0.994 | locus YLR102C, strain apc9, stronger effect = lower value 1.02 | locus YLR113W, strain HOG1, stronger effect = lower value 0.965 | locus YLR221C, strain rsa3, stronger effect = lower value 0.995 | locus YLR258W, strain gsy2, stronger effect = lower value 1 | locus YLR262C, strain YPT6 (second series), stronger effect = lower value 1.01 | locus YLR268W, strain sec22, stronger effect = lower value 0.985 | locus YLR320W, strain mms22, stronger effect = lower value 1.01 | locus YLR342W, strain FKS1 (second series), stronger effect = lower value 0.992 | locus YLR342W, strain FKS1, stronger effect = lower value 1 | locus YLR357W, strain rsc2, stronger effect = lower value 0.977 | locus YLR370C, strain arc18, stronger effect = lower value 1.02 | locus YLR371W, strain rom2, stronger effect = lower value 1 | locus YLR384C, strain iki3, stronger effect = lower value 0.978 | locus YLR418C, strain cdc73, stronger effect = lower value 0.876 | locus YML016C, strain PPZ1, stronger effect = lower value 1.01 | locus YML032C, strain rad52, stronger effect = lower value 0.953 | locus YML120C, strain ndi1, stronger effect = lower value 0.998 | locus YML124C, strain tub3, stronger effect = lower value 1.02 | locus YMR058W, strain fet3, stronger effect = lower value 1.02 | locus YMR078C, strain ctf18, stronger effect = lower value 1.01 | locus YMR125W, strain sto1, stronger effect = lower value 0.995 | locus YMR129W, stronger effect = lower value 0.996 | locus YMR205C, strain PFK2, stronger effect = lower value 1.02 | locus YMR223W, strain ubp8, stronger effect = lower value 0.994 | locus YMR231W, strain pep5, stronger effect = lower value 0.996 | locus YMR263W, strain SAP30, stronger effect = lower value 1.02 | locus YMR307W, strain GAS1, stronger effect = lower value 1.04 | locus YNL067W, strain RPL9B, stronger effect = lower value 1.02 | locus YNL071W, strain lat1, stronger effect = lower value 1.01 | locus YNL153C, strain GIM3, stronger effect = lower value 1.01 | locus YNL183C, strain NPR1, stronger effect = lower value 0.981 | locus YNL209W, strain ssb2, stronger effect = lower value 1.02 | locus YNL233W, strain BNI4, stronger effect = lower value 1.01 | locus YNL248C, strain rpa49, stronger effect = lower value 0.919 | locus YNL250W, strain rad50, stronger effect = lower value 1.03 | locus YNL271C, strain bni1, stronger effect = lower value 1.01 | locus YNL298W, strain CLA4, stronger effect = lower value 0.993 | locus YNL307C, strain MCK1, stronger effect = lower value 0.984 | locus YNL322C, strain KRE1 (second series), stronger effect = lower value 0.985 | locus YNR049C, strain mso1, stronger effect = lower value 0.994 | locus YOL006C, strain TOP1, stronger effect = lower value 0.757 | locus YOL012C, strain htz1 1.29 | locus YOL147C, strain pex11, stronger effect = lower value 0.987 | locus YOR001W, strain rrp6, stronger effect = lower value 0.98 | locus YOR061W, strain CKA2, stronger effect = lower value 0.985 | locus YOR069W, strain VPS5, stronger effect = lower value 1.01 | locus YOR070C, strain gyp1, stronger effect = lower value 0.996 | locus YOR080W, strain dia2, stronger effect = lower value 1 | locus YOR083W, strain WHI5, stronger effect = lower value 1.01 | locus YOR106W, strain vam3, stronger effect = lower value 1.02 | locus YOR136W, strain idh2, stronger effect = lower value 0.994 | locus YOR144C, strain elg1, stronger effect = lower value 1 | locus YOR184W, strain ser1, stronger effect = lower value 0.967 | locus YOR231W, strain MKK1, stronger effect = lower value 0.985 | locus YOR265W, strain rbl2, stronger effect = lower value 0.993 | locus YOR270C, strain vph1, stronger effect = lower value 1.05 | locus YOR290C, strain snf2, stronger effect = lower value 0.991 | locus YOR316C, strain cot1, stronger effect = lower value 1.01 | locus YPL051W, strain arl3, stronger effect = lower value 0.999 | locus YPL055C, strain LGE1, stronger effect = lower value 0.938 | locus YPL078C, strain atp4, stronger effect = lower value 1.03 | locus YPL106C, strain sse1, stronger effect = lower value 0.989 | locus YPL240C, strain hsp82, stronger effect = lower value 0.997 | locus YPL256C, strain CLN2, stronger effect = lower value 1.05 | locus YPR119W, strain clb2, stronger effect = lower value 1.02 | locus YPR141C, strain kar3, stronger effect = lower value 1.02 | locus YPR163C, strain tif3, stronger effect = lower value 0.993 | locus YPR167C, strain met16, stronger effect = lower value 1.01 | strain wtn01, stronger effect = lower value 0.948
active: locus YKR001C, strain vps1, stronger effect = lower value 0.876 | locus YNR052C, strain pop2, stronger effect = lower value 0.851
